# Sampled rows, rich in hits. Any-hit rate of the full collection: about 2.3%.
# CHO-K1 Ca PAM = nonselective calcium activators in parental CHO-K1 cells, primary screen, counter-screen for M1 PAM project, cell-based, Fluo-8 calcium fluorescence, full deck, 1536-well | ATP EC20; 0% at ATP EC20, 100% at ATP max | actives 0.02% (n = 360,000) | activation, % at 3 µM;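 active = activation above the run cutoff, the mean activation of all test compounds plus 3 SD, cut at about 40% in these data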;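 note: peak over basal fluorescence ratio in a 140 s read after ATP addition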
# CHRM1 antagonist = human M1 muscarinic receptor antagonists, primary screen, CHO-K1 cells, Fluo-8 calcium fluorescence, 1536-well; inhibition, % at 3 µM; Muscarinic acetylcholine receptor M1 (Homo sapiens), P11229; CHO-K1 hM1, ACh EC80 antagonist; actives 1.3% (n = 360,000);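 active = percent inhibition above its own plate's cutoff, namely the mean of that plate's compound wells plus 3 SD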;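 note: peak over basal fluorescence ratio during 140 s after agonist addition; 0% = ACh EC80 plus DMSO and 100% = DMSO alone without agonist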
# Target sequence (P11229 whole entry, looked up): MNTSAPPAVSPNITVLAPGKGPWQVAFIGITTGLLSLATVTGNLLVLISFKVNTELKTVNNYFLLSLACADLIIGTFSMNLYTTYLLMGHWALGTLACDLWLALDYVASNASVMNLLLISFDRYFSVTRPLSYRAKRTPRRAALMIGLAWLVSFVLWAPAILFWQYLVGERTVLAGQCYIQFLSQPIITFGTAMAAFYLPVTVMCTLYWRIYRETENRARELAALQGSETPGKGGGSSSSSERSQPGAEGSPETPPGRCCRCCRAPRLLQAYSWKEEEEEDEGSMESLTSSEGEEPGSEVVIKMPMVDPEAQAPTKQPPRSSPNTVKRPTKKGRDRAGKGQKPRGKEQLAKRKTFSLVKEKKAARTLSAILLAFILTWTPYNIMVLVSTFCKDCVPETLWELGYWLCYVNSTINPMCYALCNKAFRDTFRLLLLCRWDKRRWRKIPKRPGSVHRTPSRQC
# M1 PAM = human M1 muscarinic receptor positive allosteric modulators, primary screen, CHO-K1 cells, Fluo-8 calcium fluorescence, 1536-well. Muscarinic acetylcholine receptor M1 (Homo sapiens), P11229. CHO-K1 hM1, ACh EC20; 0% = ACh EC20, 100% = maximal ACh. activation, % at 3 µM. actives 0.088% (n = 360,000). AID 588819, 2011; in the data active = activation above about 19%, passing the limit was not always enough
# CHRM1 agonist = human M1 muscarinic receptor agonists, primary screen, Fluo-8 calcium fluorescence, CHO-K1 cells, HTS. activation, % at 3 µM. actives 0.33% (n = 360,000). CHO-K1 hM1, agonist mode; 0% DMSO, 100% acetylcholine EC100;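 active = activation above the run's mean compound activation plus 3 SD, cut at about 16% in these data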;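 note: peak over basal fluorescence ratio within a 140 s kinetic read after compound addition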
# CHO-K1 Ca antag = nonselective inhibitor or artifact in parental CHO-K1 cells | ATP-induced calcium, Fluo-8 fluorescence | inhibition, % at 3 µM | actives 0.6% (n = 360,000) | AID 602250;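 active = inhibition above a per-plate cutoff, the plate's mean sample inhibition plus 3 SD, cut at about 24% in these data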;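 note: 0% = DMSO plus EC80 ATP and 100% = DMSO alone without ATP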
# M1 ag parental = counter-screen for M1 agonists: effect in parental CHO-K1 cells; Fluo-8 calcium fluorescence; scaled to maximal ATP response, vehicle zero; activation, % at 3 µM; actives 0.48% (n = 360,000); AID 602248, 2012; in the data active = activation above about 15%;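 note: untransfected CHO-K1 host cells lacking M1 receptor as counterscreen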
# * hit, by the source's call.
SMILES,CHO-K1 Ca PAM,CHRM1 antagonist,M1 PAM,CHRM1 agonist,CHO-K1 Ca antag,M1 ag parental
COc1ccc(-n2c(-c3ccc(Cl)cc3)c[n+]3c2CCc2ccccc2-3)cc1,24.5,17.9,-21.2,-12.8,-4.3,0.5
Cc1ccc(OCC(O)CNCc2ccc(F)cc2)cc1 (stereo not drawn),8.9,-1.0,3.6,-2.0,0.3,2.2
Cn1cnc(S(=O)(=O)N2CCN(C(c3ccccc3)c3ccccc3)CC2)c1,15.2,-13.8,21.4,2.7,-13.1,-0.1
O=C(CC[C@H]1O[C@@H](n2cnc3c(NC(=O)c4ccccc4)ncnc32)[C@H](O)[C@@H]1O)NCC1CCN(Cc2ccccc2)CC1,-0.1,3.0,-0.8,-12.0,23.8*,1.3
CN(C)CCCNC(=O)c1cc(C(=O)c2ccc(F)cc2)c[nH]1,8.9,-8.5,12.2,-8.0,-11.4,2.2
CN(C)CCNc1nc(-c2ccccc2)nnc1C(F)(F)F,2.3,-18.4,-2.1,-0.4,45.6*,5.6
CSc1cccc(NC(=S)NCCCN2CCN(c3ccc(F)cc3)CC2)c1,18.4,-9.7,8.9,-2.8,-15.4,0.2
CCCC(=O)c1ccc(N2CCN(C(=O)c3cccs3)CC2)c(F)c1,-10.5,42.4*,-23.3,-3.4,11.0,15.2*
CCOC(=O)C1=CCN(S(=O)(=O)c2ccc(C)cc2)C1c1cccc(Cl)c1 (stereo not drawn),-3.5,-0.2,6.0,7.3,29.4*,-0.7
COc1cccc(S(=O)(=O)Nc2cccc(C(=O)N3CCOCC3)c2)c1,16.4,53.7*,-20.9,-6.7,-6.0,0.6
O=C(Nc1ccc(O)c(-c2nc3ccccc3s2)c1)C1=COCCO1,15.6,78.8*,-22.1,-8.5,-9.4,3.2
O=C1CN(S(=O)(=O)c2ccccc2)CCN1,9.4,-6.5,3.2,-2.2,-4.0,0.9
CCN1CCN(CCCNC(=O)c2ccc(/C=C3/Sc4ccccc4N(Cc4ccccc4F)C3=O)cc2)CC1,18.1,29.3*,-17.4,-3.4,-12.7,6.6
COc1cccc(CN2CCC2(C)C(=O)Nc2cccc3cccnc23)c1F (stereo not drawn),10.3,-8.3,9.5,-1.0,-9.4,-0.7
COc1ccc(CN2CCCC(C(=O)c3ccc(SC)cc3)C2)cc1Cn1cccn1 (stereo not drawn),-18.9,88.3*,-24.8,-4.1,18.2,2.2
Cc1c(OCC(=O)N2CCC(C(=O)O)CC2)ccc2c3c(c(=O)oc12)CCCC3,-11.4,-3.5,1.0,0.2,2.2,0.3
Cc1cc2c(cc(C(=O)N3CCC(C(=O)N4CCCC4)CC3)n2Cc2c(F)cccc2Cl)o1,-4.4,30.5*,-12.7,-0.8,7.4,7.0
O=S(=O)(c1ccc(Cl)cc1)N1CCNCC1,19.3,6.5,-0.6,-3.4,-1.1,0.0
CC(C)(C)OC(=O)NCc1ccc(CNC(=O)c2[nH]cnc2C(=O)NC2CCN(C(=O)OC(C)(C)C)CC2)cc1,11.8,34.5*,-18.6,4.0,-10.1,2.7
CC(=O)c1ccc(NC(=O)Nc2ccc(Cl)cc2)cc1,-0.5,28.8,-18.3,1.4,19.0,17.0*
O=C(Nc1cc(S(=O)(=O)N2CCCCC2)ccc1N1CCOCC1)c1ccc(C(F)(F)F)cc1,5.2,-14.0,12.8,2.0,-15.9,-0.3
CCCN1CCC(=O)N(CCOc2ccccc2)CC1,-18.5,1.3,3.5,-5.1,24.2*,2.6
COc1cc2c(cc1OC)C(c1ccc([N+](=O)[O-])cc1)N(C(C)=O)CC2 (stereo not drawn),15.7,-3.4,0.2,3.8,-2.7,15.8*
Cn1ncc([N+](=O)[O-])c1C(=O)N/N=C/c1cccc([N+](=O)[O-])c1,4.1,9.8,-7.5,-3.7,-3.8,0.3
COc1ccc(CCC(=O)NCCS(=O)(=O)N2CCN(c3ccc(OC)cc3)CC2)cc1,4.2,18.6,-18.2,0.8,-6.0,15.2*
SMILES,CHO-K1 Ca PAM,CHRM1 antagonist,M1 PAM,CHRM1 agonist,CHO-K1 Ca antag,M1 ag parental
Cc1ccc2c(c1)C1CN(C)CCC1N2C(=O)c1ccc(Cl)c(S(=O)(=O)N2CCOCC2)c1 (stereo not drawn),17.3,79.0*,-22.2,-4.5,-11.8,2.1
COc1ccc(C(CNC(=O)c2oc3ccc(OC)cc3c2C)N2CCCC2)cc1 (stereo not drawn),-29.8,14.0,-10.7,-5.7,30.1*,-0.2
CCc1cc2c(COC(=O)c3cccc(S(C)(=O)=O)c3)cc(=O)oc2cc1O,9.8,9.3,-6.1,-5.6,-2.1,9.7
CCOC(=O)/C(=C/C=C1\Sc2cc(OCC)c(OCC)cc2N1CC)C(C)=O,-15.3,26.7,-21.1,70.4*,30.4*,45.6*
COC(=O)c1ccc(Cn2c(O)c(N=O)c3ccccc32)o1,19.6,-13.9,12.9,10.6,-6.4,0.9
COc1ccc(COc2cc(-c3cccc(OC)c3)nc3ccc(NC(=O)c4ccc(N(C)C)cc4)cc23)cc1,-6.1,40.4*,-22.8,-5.7,0.5,-0.4
O=C(NC1CC1)C1CCN(S(=O)(=O)c2ccc(Cl)c([N+](=O)[O-])c2)CC1,4.3,-0.9,2.1,-7.9,-10.9,0.0
CN(CC(=O)N1CCCc2c1c(=O)oc1ccc(O)cc21)Cc1ccccc1,14.9,24.4*,-25.7,-6.9,3.3,0.9
COC(=O)c1sccc1NC(=O)c1cc(-c2cc(C)ccc2C)nc2ccccc12,-11.6,2.1,-0.9,-4.1,2.6,-0.1
OC(c1cc(Cl)cc(Cl)c1)c1ncc(-c2cccc(F)c2)[nH]1 (stereo not drawn),5.0,-10.2,6.5,4.2,-6.7,5.0
O=c1c(Cl)c(N2CCNCC2)cnn1C12CC3CC(CC(C3)C1)C2,-14.0,34.7*,-21.4,-7.7,-13.3,0.8
CN(C)c1ccc(CN2CCCCCC2)cc1,4.4,45.4*,-3.3,-5.5,3.8,0.1
CC(C)(C)OC(=O)NCc1ccc(CNC(=O)c2[nH]cnc2C(=O)NCC(=O)OCc2ccccc2)cc1,-5.0,43.5*,-20.3,3.5,10.2,12.6
CC1CCN(CCCCOc2ccc(Br)cc2)CC1,-3.0,31.4*,-23.9,-10.4,-3.1,1.1
COc1ccc(N(CC(=O)NCC2CCCO2)C(=O)CCC(=O)Nc2cc(C)on2)cc1OC (stereo not drawn),-9.6,-20.1,9.7,-2.4,-5.7,0.4
CCNc1ccc2noc3c2c1C(=O)c1ccccc1-3,-1.8,35.7*,-19.8,75.2*,26.7*,50.7*
Cc1[nH]n(-c2ccccc2)c(=O)c1/C=N/NC(=O)c1ccccc1F,-26.0,-0.2,11.4,1.9,13.2,-0.2
COc1ccc(-n2c(SC)nc3sc4c(c3c2=O)CCN(C)C4)cc1,4.7,70.5*,-1.7,-5.7,0.0,-0.1
